# Among all 69,000 compounds or so, about 420 (0.61%) showed an effect of 50% or more. This is one part of a sample in which strong results are shown more often than they occur.
# Molecular target: T1, Histidine--tRNA ligase (Leishmania infantum) (UniProt A4I591)
# T1 sequence (whole entry): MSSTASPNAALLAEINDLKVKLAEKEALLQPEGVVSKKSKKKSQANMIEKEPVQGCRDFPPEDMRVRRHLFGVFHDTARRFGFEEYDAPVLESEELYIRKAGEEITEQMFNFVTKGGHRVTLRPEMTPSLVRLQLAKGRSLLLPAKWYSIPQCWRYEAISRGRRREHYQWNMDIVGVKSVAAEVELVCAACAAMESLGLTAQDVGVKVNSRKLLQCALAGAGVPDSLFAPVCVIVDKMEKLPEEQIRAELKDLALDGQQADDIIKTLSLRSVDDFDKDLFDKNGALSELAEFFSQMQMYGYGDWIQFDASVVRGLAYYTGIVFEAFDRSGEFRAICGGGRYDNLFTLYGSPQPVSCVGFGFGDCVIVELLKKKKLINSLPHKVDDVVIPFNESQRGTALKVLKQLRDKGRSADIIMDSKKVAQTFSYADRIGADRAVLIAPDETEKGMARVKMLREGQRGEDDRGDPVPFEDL
# Assay: Leishmania infantum Histidine tRNA synthetase (LdHisRS)
# Format: functional
# Parameters: scale not given: in the data most compounds retested in dose-response had high values
# Settings: 30 µM
row,SMILES,Percent Effect
1,OCCNc1cc(-c2nccnc2N2CCCC2)c2cc[nH]c2n1,62.8%
2,CCN(CC)Cc1cn2c(n1)CN(C(=O)c1cnccn1)CC2,9.02%
3,CC(C)CN1C[C@@H]2C(=O)NC3(CCN(C(=O)c4cccnc4)CC3)[C@@H]2C1,23.3%
4,Cc1occc1C(=O)N1C[C@@H](OCc2cccnc2)[C@H]2OCCC[C@@H]21,28.2%
5,CN(Cc1ccsc1)C(=O)Nc1ccc(S(=O)(=O)N(C)C)cc1,-30.3%
6,CCN(Cc1ccc2cccc(O)c2n1)CC1CCCO1 (stereo not given),74%
7,COC[C@@H]1CC[C@H]2[C@H](CCN2S(=O)(=O)c2cccc(F)c2)O1,2.65%
8,Cc1nnc(NCC(c2ccco2)N2CCCCC2)c(C#N)c1C (stereo not given),32.9%
9,Cc1c(CS(C)(=O)=O)cccc1NC(=O)CC1CCCC1,11.7%
10,O=C1[C@@H]2CN(c3ncccc3Cl)C[C@]2(C(=O)O)CN1CC1CC1,3.28%
11,Cc1nnsc1CN1C[C@@H]2CC[C@H](C1)N(Cc1ccccc1)C2,8.33%
12,Cc1nnc([C@@H]2CC[C@@H]3[C@@H](CCN3C3CCOCC3)O2)o1,2.63%
13,COCC(=O)N1CC[C@]2(O)CCN(Cc3cccnc3OC)C[C@@H]2C1,17.1%
14,CC(=O)Nc1ccc2nc(-c3nccn3C[C@@H]3CCCO3)ccc2c1,51.1%
15,Cc1ccccc1OCC1CCCN(c2cc(N)nc(N)n2)C1 (stereo not given),72.3%
16,CCCS(=O)(=O)N1CCO[C@H]2[C@@H](Oc3cccnc3)CC[C@@H]21,16.4%
17,CC(CCc1ccccc1)NC(=O)Nc1cnn(CC(N)=O)c1 (stereo not given),24.3%
18,Cc1ccc2[nH]c(CO[C@H]3CN(c4ccc(C#N)cn4)C[C@H]3F)nc2c1,69.4%
19,Cc1nccn1-c1cccc(C2CCCN(C3CCCC3)C2)n1 (stereo not given),65.2%
20,O=C(c1ccco1)N1C[C@H]2CCCN(Cc3ccc(F)cc3)[C@H]2C1,10.9%
21,COc1cccc(CN2C[C@@H]3CC[C@@](O)(c4ccccn4)[C@@H]3C2)c1OC,0%
22,Cc1c(Cl)cccc1NC(=O)Cn1cc(C(=O)O)ccc1=O,55%
23,Cc1ccc(OCCC(=O)NC2CC(=O)N(C)C2)cc1C (stereo not given),12.7%
24,Cc1ccc(CN2CC[C@@H]3[C@@H](CO[C@H]3CN(C)C)C2)o1,10%

row,SMILES,Percent Effect
1,CCS(=O)(=O)N1CC[C@@H]2[C@H](CC1)N(CC(C)C)CCS2(=O)=O,10.5%
2,COc1cccc(CN2CC3(CCNCC3)CCC2=O)c1OC,8.57%
3,c1cc(-c2ccc3c(c2)C2(CCNCC2)CC3)ccn1,13.8%
4,CCCn1nc2c(cc1=O)CN(Cc1nc(C)c(C)o1)CC2,13.2%
5,COCCN(C)C(=O)Cn1cccc(OC)c1=O,105%
6,Cc1nc(CN2CC[C@H]3[C@H]2CCN3c2nncs2)cs1,17.5%
7,COCCN1CCCc2sc(C(=O)NCC3CCCO3)nc21 (stereo not given),52.8%
8,O=C(C1CCOC1)N1CCC(OCc2ccccc2)CC1 (stereo not given),16.8%
9,Cc1ccc(-n2c(COCC(=O)O)nc3c(C)cccc32)nc1,25%
10,COc1ccc(CNC(=O)Nc2ccc(S(=O)(=O)C(F)F)cc2)cc1,18.3%
11,Cc1cccc(C(=O)N2CCN(S(C)(=O)=O)[C@@H]3CS(=O)(=O)C[C@@H]32)n1,-2.67%
12,COc1ncc(C)cc1NC(=O)COCC(F)(F)F,77.8%
13,Cc1cc(C)cc(NC(=O)Nc2c(O)oc3ccccc3c2=O)c1,16.1%
14,O=C(N1CCOCC1)[C@@]12CCO[C@@H]1CCN(C1CCCCC1)C2,20.5%
15,CCC1=N[C@@]2(CC[C@@H]3CN(S(C)(=O)=O)C[C@@H]32)C(=O)N1CC(C)C,7.96%
16,CNC(=O)N1CCC2(CC1)CC[C@@]1(C(=O)NC)CN(S(C)(=O)=O)C[C@@H]21,9.72%
17,O=C(Cc1ccsc1)N1C[C@@H]2COC[C@]2(COc2cccnc2)C1,15.4%
18,COc1cccc(C(=O)NC(c2ccccn2)[C@H]2CC[C@H](CN)CC2)c1 (stereo not given in full),39.1%
19,Cn1cc(C(=O)N2CC[C@@H]3[C@@H]2CCN3c2ncc(F)cn2)cn1,14.3%
20,COc1ccc(CN2C[C@H]3CN(Cc4ccncc4)C(=O)[C@H]3C2)cc1,21.4%
21,Cc1nc(CN2C[C@@H]3CN(C(=O)c4cccn4C)C[C@@H]3C2)cs1,-1.92%
22,CN(C)C(=O)CO[C@H]1CN(Cc2ccccc2)[C@@H]2CCCO[C@H]12,20.6%
23,Cc1cnc(NC(=O)c2csc(NC3CCCC3)n2)s1,21.4%
24,CCCN1C[C@H]2CC[C@@H]1CN(Cc1ccc(Cn3cccn3)cc1)C2,17.5%

row,SMILES,Percent Effect
1,COCC1CCN(C(=O)c2cc(-c3ccco3)nc3c(Cl)cccc23)C1 (stereo not given),11.7%
2,Cc1nnsc1C(=O)N1CC[C@H](c2ccccc2)[C@@H]2[C@H]1CCCCN2C,7.29%
3,CC(C)n1nc2c(cc1=O)CN(c1ncnc3ccsc13)CC2,11.7%
4,Cc1cnc(N2CC[C@@]3(O)CCCC[C@H]3C2)nc1-c1ccnn1C,-3.33%
5,CC(=O)N1C[C@@H]2CC[C@H](C1)N(Cc1ccc(Cn3cccn3)cc1)C2,14.2%
6,CNc1nc2c(s1)C(c1cccc(F)c1F)CC(=O)N2 (stereo not given),45.7%
7,O=C([C@@H]1CC[C@@H]2[C@@H](CCN2Cc2cccs2)O1)N1CCCCO1,17.1%
8,Cc1csc(N2CCN(C(=O)CCC(=O)c3ccc(C)s3)CC2)n1,50%
9,Cc1sc2nc(CCN)nc(N(CCN(C)C)CC3CCCO3)c2c1C (stereo not given),4.42%
10,Cc1ccc(NC(=O)Nc2c(O)oc3ccccc3c2=O)cc1,6.17%
11,c1ccc(-c2nnc(CN3C[C@@H]4CC[C@H](C3)N(CC3CCC3)C4)o2)cc1,21.3%
12,CC(C)c1n[nH]c(C(=O)Nc2ccccn2)c1Br,0%
13,O=C(CC1CC1)N[C@@H]1CN(C(=O)c2ccsc2)C[C@@H]2CCCO[C@@H]21,0.901%
14,CN1CCN(C(=O)c2cc(-c3ccco3)cs2)CC1,30%
15,OC1CCCN(Cc2c(-c3ccco3)[nH]c3ncccc23)C1 (stereo not given),66.7%
16,Cc1cc(C(=O)N2C[C@@H]3COC[C@]3(CN(C)C)C2)sc1C,-39.3%
17,O=S(=O)(N1CCCC1)N1CC[C@H](c2ccccc2)[C@H]2NCCCC[C@H]21,26.3%
18,O=C(c1cnccn1)N1C[C@@H]2OCC(=O)N(CC3CCCCC3)[C@@H]2C1,25%
19,O=C(Nc1cccn(Cc2ccccc2)c1=O)c1ccncc1F,68.6%
20,CN1CCN(C(=O)[C@H]2CC[C@@H]3[C@@H](CCN3Cc3nccs3)O2)CC1,-10.1%
21,Cn1ccnc1CN1CCN(Cc2ccccc2)[C@@H]2CS(=O)(=O)C[C@@H]21,5.59%
22,CN(C)CCN1CCO[C@@H]2CCN(C(=O)c3cccn3C)CC[C@H]21,52.8%
